Measurements as given in the supplement of paper PMC6555819.

Assays:
Assay in all cases: PBM binding z-score (relative to random genomic background probes); higher = stronger binding; sequences stand for … in GC…GCGATTGACAGCGTAGAATGAAGG
[1] = tested on: RARb homodimer (NR concentration 270 nM)
Method in brief: (§1)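 Regression normalization was applied to scanned fluorescence from custom Agilent 4×180K protein-binding microarrays. Before scanning, arrays were incubated 1 h with ligand-free nuclear receptor dimers, and binding was detected with antibodies against each partner (one per run). Binding z-scores use the random background probes as reference.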

[2] = tested on: RARg:RXRa (NR concentration 270 nM, RXRa partner concentration 90 nM)
Method in brief: as §1

[3] = tested on: RARg homodimer (NR concentration 270 nM)
Method in brief: as §1

[4] = tested on: RXRa DBDmut IVT, anti-RXR (DBD mutation: RXRa K156A/R161A, NR concentration 90 nM)
Method in brief: as §1

[5] = tested on: RXRa homodimer (NR concentration 180 nM)
Method in brief: as §1

[6] = tested on: THRa:RXRa (NR concentration 90 nM, RXRa partner concentration 90 nM)
Method in brief: as §1

[7] = tested on: THRa homodimer (NR concentration 90 nM)
Method in brief: as §1

[8] = tested on: VDR homodimer (NR concentration 270 nM)
Method in brief: as §1

Row | Sequence | PBM binding z-score [1] | PBM binding z-score [2] | PBM binding z-score [3] | PBM binding z-score [4] | PBM binding z-score [5] | PBM binding z-score [6] | PBM binding z-score [7] | PBM binding z-score [8]
1 | CCTGCTAGGTCCTGGTCAGCTAATCTACAGTATG | 0.0603 | -0.177 | -0.17 | -0.107 | -0.298 | -0.0341 | -0.199 | -0.989
2 | CGAACTAGGTCATTGACAAGACAGTGAATAGTAA | 2.2 | 3.71 | 4.21 | 1.81 | 2.68 | 2.3 | 0.53 | 0.774
3 | CAAGCTAGGTCACCGGAAGGTCAAAGTCCGCATG | 5.19 | 8.48 | 7.81 | 1.93 | 6.91 | 4.5 | 2.79 | 3.87
4 | AGTCAAAGTTCACTAGGTAACCTAAGATTCAGCT | 3.75 | 5.2 | 5.66 | 4.32 | 4.04 | 2.46 | 0.759 | 4.29
5 | CGAACTAGGTGATCCAGGACAGTGAATACATTGA | 0.12 | 0.151 | 0.467 | 0.07 | 0.363 | 1.38 | 0.934 | 0.0681
6 | ATATGTAGGTTATCGGGTCTTTCAGTTTGCGCAT | 1.23 | 0.844 | 0.939 | 0.92 | 1.03 | 1.08 | 1.3 | 1.44
7 | TCGAGAAGGTTAGGGGCATTCAGAATGGCGTCGA | 1.46 | 1.08 | 0.841 | 0.703 | 1.45 | 1.12 | 0.127 | 0.971
8 | TAGCCTAGGTCATTCCGGGGCCAGTATAGAAAGC | 3.12 | 5.28 | 4.24 | 1.28 | 2.66 | 3.63 | 0.929 | 1.46
9 | GCTGCTAGGTTAGGTTGGTCAGCTAACGGGTACG | 0.8 | 0.0162 | 0.355 | 0.0127 | -0.131 | 0.0584 | -0.34 | 0.253
10 | CGAACTAAGTCAAGGACAGTGAATCTCCGCACGC | 0.164 | 0.0358 | 0.274 | 0.417 | -0.164 | 1.45 | 1.12 | -0.0534
11 | AGAACGACGGCACGCTGAGTTGATAGCAGAGTAG | -0.983 | -0.171 | -0.213 | -0.569 | -0.1 | -0.601 | -1.14 | -0.198
12 | CGAACGAGGGCATGAGTGGATAGCAAATGCCGAT | 0.496 | 1.27 | 1.61 | 2.02 | 0.916 | 1.04 | -0.129 | 0.792
13 | AGAATGATGTTATACGTAGATCAGGGAAGAAAGT | -0.0497 | 0.194 | 0.393 | -0.231 | -0.0318 | -0.0993 | -0.533 | -0.17
14 | AATACAGGGTCACTAGGCCGGAGTAGGTACGAAT | 3.18 | 5.13 | 4.62 | 2.81 | 5.28 | 3.4 | 1.2 | 2.61
15 | GCGACTGGGGCAAAGCAGGTTATCATAAGGTTGG | 0.97 | 0.559 | 0.655 | -0.0158 | 0.368 | 2.9 | 0.0261 | -0.46
16 | TGAATGAGGTGATAAGATCAGGGAACGTTGCAAA | -0.0418 | 0.599 | 0.324 | -0.998 | 0.631 | 1.43 | 0.185 | -0.465
17 | CCGACTGGGGGAAAGGTTACCATACTCAGTACGA | 2.1 | 2.79 | 1.78 | 0.141 | 3.06 | 2.14 | 0.672 | 0.298

Row | Sequence | PBM binding z-score [1] | PBM binding z-score [2] | PBM binding z-score [3] | PBM binding z-score [4] | PBM binding z-score [5] | PBM binding z-score [6] | PBM binding z-score [7] | PBM binding z-score [8]
18 | TCGAGTAGATTACCAATGGGGCATTCAGCTTTCT | -0.458 | -0.531 | -0.494 | 0.278 | -0.304 | -0.599 | -0.825 | -0.571
19 | TCATACAGGTAAAAGGTGAAAGTCGGTGTGGTAA | 2.02 | 2.07 | 1.09 | 1.58 | 3.18 | 1.81 | 0.619 | 0.324
20 | TCATATAGGTAAATGTGAAAGTCGAACGATATGA | -0.396 | 0.293 | 0.464 | 0.849 | 0.579 | -0.0536 | -0.354 | 0.207
21 | CCTACTGGGCCATCAGGTCATTGCTATCAACGTT | 2.55 | 2.04 | 1.77 | 0.254 | 1.37 | 3.24 | 2.94 | 1.62
22 | ACTAGCAGACCAAGGGTCACTCAAGATTAGTCCG | 3.58 | 3.6 | 3.3 | 0.335 | 3.57 | 2.42 | -0.116 | 1.2
23 | CGAACTAGGTCAGAACATGACAGTGAAGGATGAT | 1.74 | 2.34 | 2.89 | 0.671 | 1.33 | 1.24 | 0.0482 | 0.133
24 | CGTCCAAGGTCAGCCGGTCAGTGAAAGCGACGTG | 4.5 | 5.54 | 6.43 | 2.56 | 3.93 | 3.58 | 1.93 | 0.973
25 | GCTTACGGGTCAGAGGTTATAGCATGAATAGAAT | 2.66 | 4.85 | 3.51 | 1.24 | 6.16 | 2.66 | -0.0589 | 0.979
26 | CGAACTAGGTGAGAACAGGACAGTGAAGGATGAT | 0.34 | 0.567 | 0.579 | 0.0565 | 0.458 | 1.21 | 0.0768 | 0.286
27 | GATAGAGGGTCAGCTAGAGGCCAGAGTATGGAAA | 3.28 | 6.38 | 4.5 | 0.579 | 3.71 | 2.39 | -0.103 | 0.387
28 | GGAACGAGGGCATTCTAGTTGATAGCATGGCGAT | 0.668 | 0.971 | 1.39 | 3.36 | 0.575 | 2.54 | -0.282 | 2.43
29 | ATCGAAAGATCGACGAGGTGAGTATACACCGTTT | -0.514 | 0.223 | 0.471 | -0.641 | 0.512 | 1.14 | 0.311 | -0.18
30 | TCGAGTAGGTTAGGGGCATTCAAAATGGCGTCGA | 0.918 | 0.367 | 0.48 | 0.614 | 0.622 | 1.06 | 0.276 | 1.43
31 | TCTCGGAGGACACGAAGGTCAGAGGTTTCCAGAG | 4.01 | 3.24 | 3.9 | 0.797 | 2.29 | 3.07 | 1.17 | 1.73
32 | AGTCAAAGTTCATCTAGGTAACGTAGGATATGCT | 4.05 | 5.54 | 6.32 | 4.71 | 4.86 | 3.08 | 0.358 | 5.15
33 | GCTGCTAGGTCAACTGATGGTCAGCAAAAGCTCG | 3.66 | 5.17 | 5.41 | 1.5 | 2.99 | 2.91 | 0.775 | 0.254
34 | AGTCAAAGTTCACTAGGGAACGTAAGATTCAGCT | 3.65 | 4.75 | 5.65 | 4.23 | 3.67 | 2.05 | -0.852 | 3.23
